Data as given in PubChem BioAssay (NCI).
The panel holds about 79,000 compounds, 15% with a hit somewhere; the sample as a whole holds those more often. Rule as the data show it: active = growth inhibition above about 70%; inactive = the rest.

Assays:
[1] = NCI Yeast Anticancer Drug Screen. Data for the rad50 strain (AID 155);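 also: 0% = growth of vehicle-only cultures of the same strain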; details: S. cerevisiae rad50 strain growth inhibition; at 50.0 µM; active compounds read high
Procedure, shortened: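 Compounds were tested on a yeast strain with an engineered DNA damage repair alteration; the reported value is growth inhibition normalised to vehicle treatment.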

[2] = NCI Yeast Anticancer Drug Screen. Data for the mec2-1 strain (AID 157); details: S. cerevisiae mec2-1 strain, at 50.0 µM, active compounds read high
Procedure, shortened: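 Mutant yeast (mec2-1) grown with compound; growth inhibition relative to vehicle control reported.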

[3] = NCI Yeast Anticancer Drug Screen. Data for the sgs1 mgt1 strain (AID 161);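 also: 0% = growth of cultures given vehicle only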; details: S. cerevisiae sgs1 mgt1 strain, at 50.0 µM, active compounds read high
Procedure, shortened: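 This yeast growth screen uses a strain with defined DNA-repair lesions; compound-treated growth is compared with vehicle-treated growth.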

[4] = NCI Yeast Anticancer Drug Screen. Data for the cln2 rad14 strain (AID 165);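 also: 0% = growth equal to vehicle treated cultures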; details: S. cerevisiae cln2 rad14 strain, at 50.0 µM, active compounds read high
Procedure, shortened: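 Readout is yeast growth inhibition versus vehicle-treated controls, using a strain with cln2 and rad14 alterations exposed to compound.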

[5] = NCI Yeast Anticancer Drug Screen. Data for the bub3 strain (AID 167); details: S. cerevisiae bub3 mutant strain, at 50.0 µM, active compounds read high
Procedure, shortened: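 Growth of a checkpoint-deficient yeast mutant is measured after compound exposure. Values represent inhibition relative to vehicle.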

[6] = NCI Yeast Anticancer Drug Screen. Data for the mlh1 rad18 strain (AID 175); details: S. cerevisiae mlh1 rad18 strain growth inhibition; at 50.0 µM; active compounds read high
Procedure, shortened: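 Genetically defined yeast (DNA repair-deficient) exposed to compounds; growth inhibition determined relative to vehicle.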

Measured: growth inhibition

Cn1cnc([N+](=O)[O-])c1Sc1n[nH]c(-c2ccc(Cl)cc2)n1
inactive: [1] -11.6% | [2] 1.7% | [3] -7.75% | [4] 21.4% | [5] 17.1% | [6] -6.05%

COc1ccc2c3c([nH]c2c1)C1CC2C(CC(O)C(OC)C2C(=O)O)CN1CC3 (stereo not given)
inactive: [1] -6.35% | [2] -23.7% | [3] -1.75% | [4] 15.2% | [5] 0.15% | [6] -4.9%

C[n+]1ccc(Nc2ccc(NC(=O)c3ccc(N)cc3)cc2)cc1
inactive: [1] 12.9% | [2] 20.4% | [3] 8.6% | [4] -5.05% | [5] 6.25% | [6] 17.4%

c1ccc(Cn2nnnc2Nc2ccccc2)cc1
inactive: [1] -19.2% | [2] -10.7% | [3] -3.65% | [4] 19.8% | [5] 26.4% | [6] 10.4%

CCOC(=O)Cc1nc2sc(C)c(-c3ccccc3)c2c(=O)[nH]1
inactive: [1] 32.4% | [2] 19.6% | [3] 27.5% | [4] 3.35% | [5] 17.2% | [6] 31.4%

O=c1[nH]cc(Cl)cc1Cl
inactive: [1] 0.05% | [2] 3.85% | [3] -4% | [4] -8.35% | [5] 2.3% | [6] -1.45%

COc1cc(/C=N/N2CC(=O)N(c3cccc(Cl)c3)CC2=O)cc(OC)c1
inactive: [1] -1.65% | [2] 5.7% | [3] -1.6% | [4] -12.8% | [5] -4.65% | [6] 26.7%

N=C1C(O)C2(I)c3ccccc3N3C(=N)C(O)C4c5ccccc5N1C4C32 (stereo not given)
inactive: [1] 5.55% | [2] 2.85% | [3] -38.5% | [4] -5.8% | [5] -29.4% | [6] 8.95%

CCOc1ccccc1C=C1c2ccccc2C(=O)c2ccccc21
inactive: [1] 10.3% | [2] -7.6% | [3] -3.6% | [4] -21.6% | [5] 18.1% | [6] 6.25%

O=C(OCc1ccccc1)c1ccccc1-c1c2ccc(=O)cc-2oc2cc(OCc3ccccc3)ccc12
inactive: [1] 33.4% | [2] 18% | [3] 40.9% | [4] 23.6% | [5] 21.3% | [6] 26.1%

COC1=C(C(=O)OC(C)(C)C)[C@]2(C)C(C(=O)OC(C)(C)C)C(OC)=C(C(=O)OC(C)(C)C)[C@]2(C)C1C(=O)OC(C)(C)C (stereo not given in full)
inactive: [1] 30.6% | [2] 15.4% | [3] 22.8% | [4] 17.6% | [5] -3.25% | [6] 29.9%

C=CCc1ccc(OC(=O)Nc2ccc(S(=O)(=O)NC3CCCCC3)cc2)c(OC)c1
inactive: [1] 33.7% | [2] 8.85% | [3] 44.7% | [4] 33.1% | [5] 11.8% | [6] 44.4%

CN(C)/N=C\c1ccc([N+](C)(C)C)cc1
inactive: [1] -20.4% | [2] -25.1% | [3] 7.05% | [4] -19.9% | [5] 32.8% | [6] -44.7%

NC(CS)=NCCc1nc2ccccc2[nH]1
inactive: [1] 12.6% | [2] 9.95% | [3] -0.2% | [4] -2.85% | [5] 7.6% | [6] 4.3%

Nc1cnc2ccccc2c1
inactive: [1] 10.2% | [2] 1.25% | [3] -8.45% | [4] -46.5% | [5] 11.8% | [6] -4.1%

COC1OC2COC1(OCc1ccccc1)C1OC(C)(C)OC21 (stereo not given)
inactive: [1] -23.8% | [2] -5.85% | [3] -29.9% | [4] -0.8% | [5] -26.2% | [6] 5.35%

CCCNCCCCC(C)Nc1cc(OC)cc2cccnc12 (stereo not given)
inactive: [1] 7.1% | [2] -14.8% | [3] -15.6% | [4] -21.1% | [5] 8.2% | [6] 23.9%

CC1c2ccccc2CC(CCN(C)C)c2ccccc21 (stereo not given)
inactive: [1] 8.1% | [2] -12.8% | [3] 34% | [4] 13.4% | [5] 28.6% | [6] -20.3%

CCOC(=O)C1=C(C(C)=O)C(c2ccc(OC)c(OC)c2)C(C(C)=O)=C(C(=O)OCC)N1
inactive: [1] 35.5% | [2] 12.9% | [3] 8.9% | [4] 35% | [5] -4.95% | [6] 8.55%

N#C/C(=C\c1ccc[nH]1)C(=O)c1ccccc1
inactive: [1] -5.7% | [2] -11.8% | [3] -18.9% | [4] 16.5% | [5] 1.15% | [6] -28.6%
